Growth inhibition, inhibition and outcome data for 20 molecules are collected here from PubChem BioAssay.

The nature of assay [1]: antimalarial activity against Dd2 strain (AID 2302;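 active means growth inhibition above 50% at the single 2 µM test dose, taken to imply half-maximal potency below 2 µM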;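 further: 0% = DMSO untreated growth and 100% = chloroquine plus artemisinin killed control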). Conditions: P. falciparum Dd2 in RBCs, LDH growth readout, 72 h; at 2 µM; hits give high values.
Assay [2] in a line: HepG2 cytotoxicity, primary screen, cytotoxicity control for P. falciparum antimalarial project, cell-based, ATP luminescence (AID 2303;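 active means inhibition above 50%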;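 further: 0% = DMSO wells and 100% = digitonin-killed cells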). Conditions: HepG2 viability, 24-48 h, at 10 µM, hits give high values.
The target of assay [3] is L-lactate dehydrogenase (Plasmodium falciparum (isolate CDC / Honduras)) (UniProt Q27743). The assay can be described thus: PfLDH activity inhibition – cell lysate, 3D7 strain, counter-screen for P. falciparum growth inhibition project (AID 2304).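 Further: 0% = vehicle and 100% = reference inhibitor.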 Conditions: P. falciparum 3D7 crude extract, LDH APAD/NBT absorbance; at 2 µM; hits give high values. Background: Counterscreens check selectivity or assay interference.
Sequence of L-lactate dehydrogenase (Plasmodium falciparum (isolate CDC / Honduras)) (Q27743 whole entry, looked up): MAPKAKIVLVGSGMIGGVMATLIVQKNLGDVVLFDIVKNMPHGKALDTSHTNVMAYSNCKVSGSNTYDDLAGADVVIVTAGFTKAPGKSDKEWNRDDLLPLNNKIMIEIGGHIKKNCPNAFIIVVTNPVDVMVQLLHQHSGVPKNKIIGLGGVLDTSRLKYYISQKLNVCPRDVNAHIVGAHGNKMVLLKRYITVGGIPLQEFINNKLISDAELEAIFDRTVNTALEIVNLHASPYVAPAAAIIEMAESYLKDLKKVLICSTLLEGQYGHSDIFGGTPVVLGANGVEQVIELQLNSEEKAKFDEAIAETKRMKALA

Assay [4] can be described thus: inhibition of 3D7 malaria parasite growth – strain 3D7 (AID 2306).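 Further: 0% = DMSO wells and 100% = chloroquine plus artemisinin control wells.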 Conditions: P. falciparum 3D7 erythrocytic growth, LDH absorbance, 72 h; at 2 µM; hits give high values.
Assay [5] has as its target Calcium-dependent protein kinase 1 (Plasmodium falciparum (isolate 3D7)) (UniProt P62344). In words: PfCDPK1 kinase inhibitors, biochemical, TCAMS library (AID 1159585; cut-off not given, nearly all actives have IC50 up to about 0.98 µM;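 further: inhibitors leave more ATP so luminescence rises with inhibition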). The following applies: recombinant PfCDPK1, Kinase-Glo ATP depletion luminescence. Background: Kinase-Glo reads ATP consumption through a luciferase reaction.
In assay [6] the target is Plasmodium falciparum protein kinase 6 (PK6, PF3D7_1337100) (UniProt Q8IDW1). In words: PfPK6 kinase inhibitors, biochemical, TCAMS library (AID 1159586). Conditions: recombinant PfPK6, Kinase-Glo ATP depletion luminescence.
Sequence of Plasmodium falciparum protein kinase 6 (PK6, PF3D7_1337100) (Q8IDW1 1-305): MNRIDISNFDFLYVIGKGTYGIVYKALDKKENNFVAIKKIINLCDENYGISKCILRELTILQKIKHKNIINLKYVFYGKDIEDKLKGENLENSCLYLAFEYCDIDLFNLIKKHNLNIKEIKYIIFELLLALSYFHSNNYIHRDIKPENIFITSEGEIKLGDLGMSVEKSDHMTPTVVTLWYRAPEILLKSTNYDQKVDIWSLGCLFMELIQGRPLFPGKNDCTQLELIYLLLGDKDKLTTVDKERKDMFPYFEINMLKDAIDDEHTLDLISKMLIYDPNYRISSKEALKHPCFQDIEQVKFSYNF
Assay [7] concerns the target Protein kinase 7 (PK7), Plasmodium falciparum 3D7 (PF3D7_0213400) (UniProt Q7YTF7). The assay can be described thus: inhibition of Plasmodium PK7 catalytic activity – biochemical, TCAMS antimalarial set, Kinase-Glo luminescence (AID 1159587). Conditions: recombinant PfPK7, Kinase-Glo ATP depletion luminescence.
In assay [8] the target is Calcium-dependent protein kinase 4 (Plasmodium falciparum (isolate 3D7)) (UniProt Q8IBS5). In words: PfCDPK4 kinase inhibitors, biochemical, TCAMS library (AID 1159588; cut-off not given, nearly all actives have IC50 up to about 0.91 µM). Conditions: recombinant PfCDPK4, Kinase-Glo ATP depletion luminescence.
Sequence of Calcium-dependent protein kinase 4 (Plasmodium falciparum (isolate 3D7)) (Q8IBS5 whole entry, looked up): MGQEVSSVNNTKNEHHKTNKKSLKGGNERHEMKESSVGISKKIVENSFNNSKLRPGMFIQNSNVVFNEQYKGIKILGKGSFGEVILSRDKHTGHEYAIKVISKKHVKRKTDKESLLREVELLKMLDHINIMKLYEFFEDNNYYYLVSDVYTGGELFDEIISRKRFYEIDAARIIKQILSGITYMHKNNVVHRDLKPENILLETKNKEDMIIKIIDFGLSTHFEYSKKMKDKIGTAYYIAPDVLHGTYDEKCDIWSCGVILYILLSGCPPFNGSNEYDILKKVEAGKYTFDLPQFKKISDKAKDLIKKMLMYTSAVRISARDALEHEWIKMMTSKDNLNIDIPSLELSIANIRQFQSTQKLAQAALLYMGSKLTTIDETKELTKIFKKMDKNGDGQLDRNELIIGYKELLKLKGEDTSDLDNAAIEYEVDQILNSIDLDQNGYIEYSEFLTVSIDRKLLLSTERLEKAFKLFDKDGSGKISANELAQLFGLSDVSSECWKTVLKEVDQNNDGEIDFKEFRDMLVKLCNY

In general, inhibition refers to the relative decrease from the control value, in per cent.

Unmarked numbers belong to inactive results. For some of these results: Results with a measured potency or affinity are listed apart. Calls of active or inactive are those of the source. Unless noted, how the calls were made is not given here.

Sequence of Calcium-dependent protein kinase 1 (Plasmodium falciparum (isolate 3D7)) (P62344 whole entry, looked up): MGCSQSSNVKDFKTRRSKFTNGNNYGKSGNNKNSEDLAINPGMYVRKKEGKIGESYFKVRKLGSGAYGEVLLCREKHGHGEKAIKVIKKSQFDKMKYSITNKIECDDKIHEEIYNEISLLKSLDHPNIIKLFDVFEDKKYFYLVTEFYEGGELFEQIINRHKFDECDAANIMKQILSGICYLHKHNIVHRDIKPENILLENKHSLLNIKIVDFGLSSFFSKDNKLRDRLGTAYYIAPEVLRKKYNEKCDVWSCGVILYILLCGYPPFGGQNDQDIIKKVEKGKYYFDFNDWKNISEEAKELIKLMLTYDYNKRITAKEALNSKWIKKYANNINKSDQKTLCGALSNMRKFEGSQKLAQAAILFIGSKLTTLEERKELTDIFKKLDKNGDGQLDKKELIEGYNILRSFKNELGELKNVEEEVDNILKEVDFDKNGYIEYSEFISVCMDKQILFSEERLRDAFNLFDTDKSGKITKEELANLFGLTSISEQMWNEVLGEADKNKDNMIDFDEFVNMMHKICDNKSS
Sequence of Protein kinase 7 (PK7), Plasmodium falciparum 3D7 (PF3D7_0213400) (Q7YTF7 1-343): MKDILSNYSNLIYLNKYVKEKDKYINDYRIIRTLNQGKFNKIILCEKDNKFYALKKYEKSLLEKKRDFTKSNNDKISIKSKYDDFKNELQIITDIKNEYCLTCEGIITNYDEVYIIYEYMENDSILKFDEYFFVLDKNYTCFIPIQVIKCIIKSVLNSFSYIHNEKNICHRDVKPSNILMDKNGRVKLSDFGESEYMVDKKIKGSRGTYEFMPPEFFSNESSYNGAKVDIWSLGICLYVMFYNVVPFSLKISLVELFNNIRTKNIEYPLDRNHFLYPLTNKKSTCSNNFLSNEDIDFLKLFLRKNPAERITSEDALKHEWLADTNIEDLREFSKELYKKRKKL

For the molecule `COc1ccc2nccc(NC(=O)N3CCC(NCc4cc5c(F)ccc(F)c5[nH]4)CC3)c2n1`, the growth inhibition was 40% in assay [1] and 99% (active) in assay [4]. Besides, the inhibition in assay [2] was 6%; in assay [3] it was -2%. Moreover, the result in assay [5], in assay [6], in assay [7] and in assay [8] was inactive.
As to `Clc1ccc(Nc2nc(Nc3ccc(Cl)c(Cl)c3)nc(Sc3nc4ccccc4[nH]3)n2)cc1Cl`, the growth inhibition in assay [1] is 100% (active); in assay [4], 99% (active). Moreover, the results for the inhibition in assay [2] and in assay [3] were 10% and 1%, respectively. Besides, the outcome in assay [5], in assay [6], in assay [7] and in assay [8] was inactive.
`COc1ccc(CN2CCC(NCc3cccc(-n4ccnc4)c3)CC2)cc1`: the growth inhibition in assay [1] is 93% (active); in assay [4], 100% (active). Besides, the inhibition is 10% in assay [2] and -5% in assay [3]. Also, the result in assay [5], in assay [6], in assay [7] and in assay [8] was inactive.
`Cc1[nH]c(C)c(-c2ccc(C(=O)c3ccccc3)cc2)c(=O)c1Br`: the results for the growth inhibition in assay [1] and in assay [4] were 96% (active) and 95% (active), respectively. In addition, the results for the inhibition in assay [2] and in assay [3] were -10% and 1%, respectively. Moreover, the result in assay [5], in assay [6], in assay [7] and in assay [8] was inactive.
With `CCc1ccc(NC(=O)c2ccc(CN3CCCN(Cc4cccc(C)c4)CC3)cc2)cc1`, the growth inhibition is -4% in assay [1] and 80% (active) in assay [4]. The inhibition in assay [2] is 53% (active); in assay [3] it was 1%. Moreover, the result in assay [5], in assay [6], in assay [7] and in assay [8] was inactive.
In the case of `COc1cc(F)c2ncc(Cl)c([C@H](O)CN3CCC(NCc4ccc5c(n4)NC(=O)CO5)CC3)c2c1`, the growth inhibition in assay [1] and in assay [4] was 99% (active) in each case. Besides, the inhibition in assay [2] was 14%; in assay [3], -1%. The outcome in assay [5], in assay [6], in assay [7] and in assay [8] was inactive.
Take `CCc1cn(C)c2c(N3CCCC3=O)cc(C(=O)N[C@@H](Cc3ccccc3)[C@H](O)CNC(C)(C)c3cccc(C(F)(F)F)c3)cc12`: the growth inhibition in assay [1] and in assay [4] was 97% (active) throughout. In addition, the values for the inhibition in assay [2] and in assay [3] were 22% and 0%, respectively. For the same molecule, the result in assay [5], in assay [6], in assay [7] and in assay [8] was inactive.
Turning to `CC(=O)Nc1cccc(CNCc2ccc(-c3cnc(N4CCCC(c5ccccc5)C4)nc3)cc2)c1` (stereo not given), the growth inhibition was 22% in assay [1] and 84% (active) in assay [4]. The inhibition in assay [2] was 16%; in assay [3] it was 3%. Also, the result in assay [5], in assay [6], in assay [7] and in assay [8] was inactive.
Turning to `CCCN1CCC2(CC1)NC(C(=O)NCCC(C)C)Cc1c2[nH]c2cc(Cl)ccc12` (stereo not given), the growth inhibition in assay [1] is 0%; in assay [4], 86% (active). Besides, the inhibition is 13% in assay [2] and -3% in assay [3]. Besides, the outcome in assay [5], in assay [6], in assay [7] and in assay [8] was inactive.
On to `COc1ccc(CNC2CCN(C)CC2)cc1-c1ccc(S(=O)(=O)NC2CCC2)s1`, for which the growth inhibition was 94% (active) in assay [1] and 100% (active) in assay [4]. Besides, the inhibition was 32% in assay [2] and 5% in assay [3]. Besides, the outcome in assay [5], in assay [6], in assay [7] and in assay [8] was inactive.
Regarding `Nc1nccc2ccc(-c3ccnc(NCc4cccnc4)n3)cc12`, the growth inhibition in assay [1] is 95% (active); in assay [4] it was 101% (active). Also, the inhibition in assay [2] was 11%; in assay [3] it was -3%. The result in assay [5], in assay [6], in assay [7] and in assay [8] was inactive.
As for `CN1CCC(C(=O)Nc2ccc(-c3ccc(-c4nc5ccc(C(F)(F)F)cc5[nH]4)s3)cc2)CC1`, the growth inhibition was 95% (active) in assay [1] and 101% (active) in assay [4]. The inhibition in assay [2] is 53% (active); in assay [3] it was 4%. Further, the outcome in assay [5], in assay [6], in assay [7] and in assay [8] was inactive.
For the molecule `Cc1nc(N)nc(N)c1OCCCCOc1ccccc1`, the figures for the growth inhibition in assay [1] and in assay [4] were 4% and 94% (active), respectively. For the same molecule, the inhibition in assay [2] is 62% (active); in assay [3] it was -1%. Besides, the result in assay [5], in assay [6], in assay [7] and in assay [8] was inactive.
On to `O=S(=O)(c1ccc2cc[nH]c2c1)N1CCC[C@@H]1CCN1CCC(c2c[nH]c3cnccc23)CC1`, for which the growth inhibition in assay [1] is 0%; in assay [4], 95% (active). The inhibition is 13% in assay [2] and 0% in assay [3]. The outcome in assay [5], in assay [6], in assay [7] and in assay [8] was inactive.
Take `NS(=O)(=O)c1ccc(CNc2ccc3ncc(-c4ccc(OC(F)(F)F)cc4)n3n2)cc1`: the growth inhibition in assay [1] is 99% (active); in assay [4], 97% (active). Further, the inhibition in assay [2] was 10%; in assay [3], -7%. For the same molecule, the outcome in assay [5], in assay [6], in assay [7] and in assay [8] was inactive.
Regarding `CCCc1ccccc1Nc1nc(C)cc(N(CC)CCCN2CCCCC2)n1`, the growth inhibition in assay [1] was 49%; in assay [4], 98% (active). Moreover, the inhibition in assay [2] is 27%; in assay [3] it was -3%. Moreover, the result in assay [5], in assay [6], in assay [7] and in assay [8] was inactive.
Take `Nc1nc(N)c2c(ccc3c2ccn3C2CCCCC2)n1`: the results for the growth inhibition in assay [1] and in assay [4] were 46% and 97% (active), respectively. The inhibition in assay [2] is 67% (active); in assay [3], 0%. For the same molecule, the outcome in assay [5], in assay [6], in assay [7] and in assay [8] was inactive.
Regarding `CCOC(=O)c1ccc(-c2c(C(F)(F)F)noc2-c2cc(CC)c(OC)cc2O)o1`, the growth inhibition is 95% (active) in assay [1] and 100% (active) in assay [4]. Besides, the values for the inhibition in assay [2] and in assay [3] were -7% and 1%, respectively. Besides, the outcome in assay [5], in assay [6], in assay [7] and in assay [8] was inactive.
Turning to `COc1ccc2nccc([C@@H](O)CN3CCC(NCc4cc5cccnc5[nH]4)CC3)c2n1`, the growth inhibition was 0% in assay [1] and 90% (active) in assay [4]. Besides, the inhibition was 7% in assay [2] and -2% in assay [3]. For the same molecule, the result in assay [5], in assay [6], in assay [7] and in assay [8] was inactive.
As to `CN1C(C)(C)CC(NC(=O)c2ccc(-c3nc4cc(Cl)c(Cl)cc4[nH]3)cc2)CC1(C)C`, the growth inhibition in assay [1] is 97% (active); in assay [4] it was 98% (active). Also, the values for the inhibition in assay [2] and in assay [3] were 8% and 4%, respectively. Also, the outcome in assay [5], in assay [6], in assay [7] and in assay [8] was inactive.
